The structures appear in SMILES notation. Calls of active or inactive are those of the source. The calls were made as follows, unless noted: active = hit-call score of the fitted dose curve at least 0.9, where 1 is the maximum; inactive = score below 0.9.

Data on three compounds can be found in PubChem BioAssay (EPA / NIEHS).

The nature of the first test: CCTE_Deisenroth_H295R-HTRF_384WELL_ESTRADIOL: CCTE's H295R-HTRF Assay Evaluation of Estradiol Concentration, Deisenroth Lab (AID 2284361). Particulars: actives raise or lower the signal. An outline of the steps: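 H295R cells exposed 48 h to chemicals at 0.001 - 100 uM final (nine points, triplicate); estradiol in conditioned medium measured by HTRF immunoassay, fitted bidirectionally versus DMSO. Viability by CellTiter-Glo on same plates.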
For orientation: Time-resolved FRET reads energy transfer from a long-lived donor to a nearby acceptor.
As for `CNC(=O)CSP(=S)(OC)OC`, the call was inactive.

Regarding `CC(C)(C)C(O)C(Oc1ccc(Cl)cc1)n1cncn1` (centres undefined), the compound was classed as inactive.

What is called AC50 is the midpoint of the concentration-response curve, whichever way the signal moves. `CCCN(CCOc1c(Cl)cc(Cl)cc1Cl)C(=O)n1ccnc1`: the concentration at half-maximal activity (AC50) is 1.73 nM (active).

A further test can be described thus: CCTE_Deisenroth_H295R-HTRF_384WELL_TESTOSTERONE: CCTE's H295R-HTRF Assay Evaluation of Testosterone Concentration, Deisenroth Lab (AID 2284373). As to conditions: actives raise or lower the signal. In short, it runs like this:
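H295R cells were acclimated 24 h, then exposed 48 h to nine concentrations (0.001–100 uM final) in technical triplicate, n=5. Testosterone in conditioned medium was measured by HTRF (em 620/665 nm). Fitting was bidirectional versus DMSO; CellTiter-Glo viability ran on the same plates.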
In the case of `CNC(=O)CSP(=S)(OC)OC`, the outcome was inactive.

On to `CC(C)(C)C(O)C(Oc1ccc(Cl)cc1)n1cncn1` (centres undefined), for which the compound was classed as inactive.

For the compound `CCCN(CCOc1c(Cl)cc(Cl)cc1Cl)C(=O)n1ccnc1`, the AC50 was 322 nM (active).

The nature of the next test: CCTE_Deisenroth_H295R-HTRF_384WELL_CTOX: Cytotoxicity Assessment in CCTE's H295R-HTRF Assay, Deisenroth Lab (AID 2284380; active = hit-call score of the fitted dose curve at least 0.9, where 1 is the maximum).
Settings: not given
As for the experimental part:
CCTE_Deisenroth_H295R-HTRF_384WELL assay is a cell-based, multiplex-readout assay that uses H295R, a human adrenocortical carcinoma cell line, with measurements taken at 48 hours after chemical dosing in a 384-well microplateCCTE_Deisenroth_H295R-HTRF_384WELL_CTOX is one of 3 assay components measured in the CCTE_Deisenroth_H295R-HTRF_384WELL assay (2 hormones and 1 viability components). It is designed to make measurements of adenosine triphosphate (ATP), a form of viability reporter, as detected with luminescence intensity signals by CellTiter-Glo 2.0 cytotoxicity assay technology.This assay endpoint, CCTE_Deisenroth_H295R-HTRF_384WELL_CTOX, was analyzed in the positive fitting direction relative to DMSO as the negative control and baseline of activity. Using a type of viability reporter, loss-of-signal activity using CellTiter-Glo 2.0 technology was used to understand viability in the H295R cell line at 48hr of chemical exposure. To generalize the intended target to other relatable targets, this assay endpoint is annotated to the cell cycle intended target family, where the subfamily is cytotoxicity
Standard operating procedures for the cell culture medium, maintenance, expansion, and cryopreservation of the NCI-H295R adrenocortical carcinoma adherent cell line were adopted directly from guideline specifications (EPA 2011, OECD 2011). The assay workflow follows a three-day protocol consistent with the paradigm defined in OECD TG 456 and U.S. EPA OCSPP Guideline 890.1550. On day 0, cells are plated in 384-well microplates and acclimated for 24 hours. On Day 1, test chemicals are dispensed into separate 384-well microplates in a nine-point 2X dilution series (0.002 - 200 uM). […] Fluorescent endpoint measurements are conducted with a microplate reader equipped with an HTRF-compatible filter set (ex: 320 (10) […]; em: 620 (10) and 665 (10) nM). […] After collecting conditioned medium samples on Day 3, the viability assay is immediately performed and luminescence readings measured on a microplate reader. […]
On to `CNC(=O)CSP(=S)(OC)OC`, for which the result was inactive.

For `CC(C)(C)C(O)C(Oc1ccc(Cl)cc1)n1cncn1` (centres undefined), the outcome was inactive.

As for `CCCN(CCOc1c(Cl)cc(Cl)cc1Cl)C(=O)n1ccnc1`, the call was inactive.
